# PNC inhibitor = perinucleolar compartment assembly inhibition; AID 2417; 3.1% of 140,000 active; activity change (PNC), negative = inhibition, % at 10 µM; PC3M PTB-GFP, PNC prevalence imaging, 16 h; stronger effect = lower value;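 active = readout at or below -70, meaning at least 70% loss of cells showing the perinucleolar compartment, a nuclear body marking cancer cells; inconclusive = readout between -30 and a set limit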;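 also: plate controls were DMSO wells for no effect and camptothecin positive control wells for full effect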
#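 PC3M cells stably expressing PTB-GFP, 750–1000 cells/well, treated 16 h at 37 °C with compound (23 nl of library stock), in duplicate. After paraformaldehyde fixation and Hoechst stain, imaged at 20x; PNC prevalence scored by image analysis.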
# HPGD block = blocks human HPGD enzyme activity; purified HPGD, NADH fluorescence kinetic, PGE2 substrate; Potency, µM, inactives show top-dose activity change, negative = inhibition, usual class: inhibitors; 4.3% of 150,000 active; also: potency is read from the fitted curve at half-maximal effect
# Target sequence (P15428 whole entry, looked up): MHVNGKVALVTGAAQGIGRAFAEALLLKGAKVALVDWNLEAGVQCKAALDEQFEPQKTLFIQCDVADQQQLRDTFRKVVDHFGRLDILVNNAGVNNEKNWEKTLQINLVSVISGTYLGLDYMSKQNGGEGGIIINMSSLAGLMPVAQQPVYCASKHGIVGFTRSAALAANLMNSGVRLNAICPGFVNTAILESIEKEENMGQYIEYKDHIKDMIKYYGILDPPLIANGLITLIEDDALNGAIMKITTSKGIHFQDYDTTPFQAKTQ
#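 20 nM HPGD preincubated 15 min at room temperature with compound in 50 mM Tris-HCl pH 8, 0.01% Tween 20. Started with 1 mM NAD+ and 30 uM prostaglandin E2; NADH fluorescence (360/450 nm) read 5 times over 30-s intervals, last minus first.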
# LMNA splice mod = changes lamin A minigene splicing in HeLa cells | HeLa LMNA splicing GFP/RFP minigene ratio, 48 h | Potency, µM (highest dose often 46.1 µM), inactives show top-dose ratio change, negative = inhibition, actives largely listed as inhibitors | 0.01% of 200,000 active; active = well fitted inhibition curve with a large enough effect in the signal ratio, with a control signal flat, not every such curve was filed as active; inconclusive = small, poorly fitted or top-dose-only effect, or effect the other way, or a change in a side signal; the % refers to the signal ratio; also: potency is read from the fitted curve at half-maximal effect
#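 S3 HeLa cells stably expressing lamin A-EGFP splicing minigene plus DsRed2, 600 cells/well, 48 h compound exposure at 37C. Laser-scanning cytometry; analysed as GFP (500-530 nm)/RFP (575-640 nm) total intensity ratio; 0.5% DMSO vehicle.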
# KinaseGlo FLuc = Kinase-Glo luciferase inhibition (counter-screen). 0.28% of 200,000 active. Q27757. Potency, µM (titrated, usually from 38.3 µM), without a hit: top-dose activity change, negative = inhibition, actives largely listed as inhibitors. Kinase-Glo luciferase, ATP luminescence, 8 min; active = well fitted inhibition curve with a large enough effect; inconclusive = small, poorly fitted or top-dose-only effect; also: potency is read from the fitted curve at half-maximal effect; nearly all actives have a fitted effect of over 60% in size
#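 Inhibition of Kinase-Glo luciferase light generation was assessed at 10 uM ATP in pH 7.2 imidazole buffer, with luminescence measured after eight minutes at ambient temperature.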
# ALDH1A1 block = ALDH1A1 (human) enzyme inhibition. P00352. Purified ALDH1A1, NADH fluorescence, propionaldehyde substrate. Potency, µM (top dose mostly 75.3 µM), without a hit: at the highest dose activity, negative = inhibition, most hits filed as inhibitors. 7.3% of 220,000 active. AID 1030;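 also: potency is read from the fitted curve at half-maximal effect; plate controls were no enzyme wells and a reference inhibitor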
# Target sequence (P00352 whole entry, looked up): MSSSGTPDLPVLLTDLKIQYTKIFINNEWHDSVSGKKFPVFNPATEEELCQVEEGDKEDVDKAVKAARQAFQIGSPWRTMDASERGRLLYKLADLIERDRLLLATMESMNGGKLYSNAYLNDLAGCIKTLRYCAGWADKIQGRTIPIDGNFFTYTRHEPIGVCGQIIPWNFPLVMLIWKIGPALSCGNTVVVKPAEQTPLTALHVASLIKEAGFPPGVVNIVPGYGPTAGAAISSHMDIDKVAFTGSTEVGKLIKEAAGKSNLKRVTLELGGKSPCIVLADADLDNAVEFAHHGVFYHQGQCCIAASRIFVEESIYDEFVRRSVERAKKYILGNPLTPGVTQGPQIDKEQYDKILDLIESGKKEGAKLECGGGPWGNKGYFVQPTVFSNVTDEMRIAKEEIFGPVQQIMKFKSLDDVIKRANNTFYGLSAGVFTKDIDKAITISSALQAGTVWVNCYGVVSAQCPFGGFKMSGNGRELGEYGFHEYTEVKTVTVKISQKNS
# Active calls of the source: *; ? = inconclusive; . = no result given; ! = not confirmed by another sample; [ ] = dose if it differs, or a comment. Rows were chosen to be rich in hits. Some 10% of all compounds tested hit in one or more screens of this group. Unless noted, calls follow the shape of the dose curve; as a rule, active = well fitted inhibition curve with a large enough effect (not every such curve was filed as active); inconclusive = small, poorly fitted or top-dose-only effect, or another doubt; inactive = no such curve, though single readings can be large or run the other way. Unless noted, % is scaled to controls: 0 for no effect and ±100 for the full control effect.
SMILES,PNC inhibitor,HPGD block,LMNA splice mod,KinaseGlo FLuc,ALDH1A1 block
CCc1ccc2c(O)c3c(cc2c1C(=O)OC)C(=O)c1c(O)ccc(O)c1C3=O,.,?,.,-15%,5%
CCCc1cc(=O)[nH]c(SCc2cc(Cl)ccc2OC(F)F)n1,21,14µM*,5%,1%,-1%
c1ccc2c(c1)nc(NC1CCCCC1)c1nncn12,24,-19%,-2%,3%,10µM*
COc1ccc(CNC(=O)Nc2cn(CC(C)C)c(=O)c3ccccc23)cc1,.,.,6%[46 µM],.,.
N[C@H](C(=O)O)[C@@H]1C[C@@H]1C(=O)O,.,-2%,.,-1%,-2%
COc1ccc(CCC(=O)NC2CC(=O)N(c3ccc(OC)cc3)C2)cc1 (stereo not drawn),.,.,-14%[46 µM],.,.
COc1ccc(NS(=O)(=O)c2ccc(N3CCCC3)c(NC(=S)Nc3ccc(SC(F)F)cc3)c2)cc1,23,3.5µM*,?,0%,3.5µM*
O=S(=O)(c1ccccc1)c1ncc(C(F)(F)F)cc1Cl,.,.,?,6%,10µM*
Cc1ccc(OCCNc2cc(N3CCN(CCO)CC3)ccc2[N+](=O)[O-])cc1C,57,35µM*,-10%,-1%,?
CCOC(=O)c1ccc(N2CCN(c3ccc(F)cc3)CC2)c(NC(=O)Nc2ccc(CC)cc2)c1,.,.,-25%[46 µM],.,.
O=C1/C(=C/c2ccccn2)SC(=S)N1N1CCOCC1,.,.,.,.,4.5µM*
CC(C)CCn1c(Sc2nc3ccccc3o2)nc2c1c(=O)[nH]c(=O)n2C,-16,-5%,?,-3%,11µM*
CCOc1ccccc1CNC(=O)c1cnc2sc(N3CCCC3)nn2c1=O,.,.,-2%[46 µM],.,.
Cc1[nH]ccc(=O)c1OCc1ccccc1,-111*,-15%,-6%,-1%,10%
COc1ccc(NC(=O)CN2CCN(c3ccccc3)CC2)cc1,.,.,12%[46 µM],0%,-1%
CCc1noc(C)c1C(=O)N1CCCC(C(=O)c2ccc(OC)c(F)c2)C1 (stereo not drawn),.,.,?,3%,7.1µM*
CCC(=O)[C@@H](c1ccccc1)c1ccccn1,.,-3%,.,-3%[7.66 µM],25%[13.5 µM]
Cc1ccc(C)c(Oc2nnnn2-c2ccccc2)c1,?,-12%,0%,-2%,-16%
CCCc1[nH]nc2c1C(c1cccnc1)C(C#N)=C(N)O2 (stereo not drawn),-21,-6%,-4%,2%,14µM*
CO[C@@H]1COC(=O)C/C=C\[C@H](C)COC(=O)[C@H](C)NC(=O)C/C=C\[C@H]1C,.,.,.,.,11%[13.5 µM]
COC(=O)c1ccc(CSc2nnc(Nc3ccccc3OC)s2)o1,8,-21%,?,6%,25µM*
CCOC(=O)Cn1c(=O)n(-c2ccccc2OC)c2nc(-c3ccccc3C)nc(C(N)=O)c21,.,.,9%[46 µM],.,.
Cc1c(C(=O)Nc2ccc(-c3nnc4n3CCCCC4)cc2)oc2c1ccc1ccccc12,?,?,?,0%,-12%
COc1cc(/C=C2/C(=N)N3OC(C)=CC3=NC2=O)ccc1OC(=O)c1ccco1,.,.,-7%[46 µM],-1%,5.6µM*
O=c1c2cc([N+](=O)[O-])ccc2nc(CN2CCN(c3ccccn3)CC2)n1-c1ccccc1F,.,.,.,0%,14µM*
SMILES,PNC inhibitor,HPGD block,LMNA splice mod,KinaseGlo FLuc,ALDH1A1 block
N#Cc1cccc(NC(=O)N2CCCC3(CCN(C(=O)c4cc(C(F)(F)F)cc(C(F)(F)F)c4)CC3)C2)c1,.,-9%,.,-1%,0%
Cn1c(=S)[nH]c2cccnc21,?,-7%,-7%,1%,5%
Cc1nc2ccccn2c1C(=O)NNS(=O)(=O)c1ccc(Cl)cc1,.,.,.,.,8.9µM*
C/C(=N\NC(N)=O)C1(C)CCCCC1,23,-10%,14%,1%,25µM*
CC1(C)Cc2c(sc3nn[nH]c(=O)c23)CO1,-85*,?,3%,-3%,?
O=C(Oc1ccc(NC2=C(Cl)C(=O)c3ccccc3C2=O)cc1)c1ccc([N+](=O)[O-])cc1,-2,-8%,-7%,-4%,4%
Cc1ccc(S(=O)(=O)C(CNC(=O)COc2ccccc2)c2cccs2)cc1 (stereo not drawn),.,.,-5%[46 µM],.,.
CC(=O)NC(CC(C)C)C(=O)NC(=O)NCc1ccccc1 (stereo not drawn),16,-1%,15%,-1%,5µM*
Cc1ccc(/C=N/n2c(-c3cccnc3)n[nH]c2=S)s1,-23,13µM*,5%,0%,?
COc1ccc(CCNC(=O)Cn2cc(C(=O)c3ccccc3)c(=O)c3ccc(C)nc32)cc1OC,.,.,8%[46 µM],.,.
CCCCC/C=C\C/C=C\C/C=C\C/C=C\CCCC(=O)C(F)(F)F,.,-4%,.,2%[39.9 µM],20µM*
O=S(=O)(Nc1nc2ccccc2s1)c1cnc(Cl)c(Br)c1,.,.,.,.,20µM*
c1cncc(-c2nc3cc4ccccc4cc3[nH]2)c1,-28,?,11%,?,?
Cc1onc(-c2c(F)cccc2Cl)c1C(=O)OCn1nnc2ccccc2c1=O,67,13µM*,?,1%,-3%
CC(C)N1CCc2c(sc(NC(=S)NC(=O)c3ccccc3)c2C#N)C1,?,?,-11%,0%,13µM*
CS(=O)(=O)c1ccc(C2=C(c3ccccc3)C(=O)OC2)cc1,.,15%,-11%,-5%,2.8µM*
Cc1ccc(-n2nnnc2C(Cl)(Cl)c2nnnn2-c2ccc(C)cc2)cc1,2,3.5µM*,-6%,-2%,1.3µM*
CSc1nnc(-c2ccccc2Cl)o1,55,32µM*,12%,0%,6%
Cc1ccc(-n2nc(C)c3c(C(=O)Nc4ccc(Br)c(C)c4)cc(C)nc32)cc1,.,.,10%[46 µM],.,.
COCCn1c(SCC(=O)NC2CCCC2)nc2cccnc21,.,.,.,-1%,3%
COC(=O)c1ccc(CSc2nnc(-c3ccncc3)n2Cc2ccccc2)o1,-3,.,0%,.,25µM*
O=S(=O)(O)c1ccc(N=Nc2ccc3c(S(=O)(=O)O)cccc3c2O)c2ccccc12,.,-11%,.,-12%[7.66 µM],2%[13.5 µM]
Cc1cc(C)cc(N2CCn3c2nc2c3c(=O)n(CCc3ccccc3)c(=O)n2C)c1,.,.,1.8µM*,.,.
COc1ccc(/C=C(\CC(=O)O)c2nc3ccccc3o2)cc1,.,.,-10%[46 µM],4%,-11%
COc1ccccc1NS(=O)(=O)c1cc(NC(=O)c2cc[n+]([O-])cc2)ccc1N1CCCC1,.,.,-10%[46 µM],4%,7.9µM*
SMILES,PNC inhibitor,HPGD block,LMNA splice mod,KinaseGlo FLuc,ALDH1A1 block
CC[n+]1ccccc1/C=C/c1ccc(N(C)C)cc1,.,.,.,-10%,?
O=C(Cc1ccc2c(c1)CCCC2)Nc1ccccc1Br,18,25µM*,18%,-1%,-11%
CN1C(=O)C2(Oc3ccccc3C3CC(c4ccccc4)=NN32)c2ccccc21 (stereo not drawn),4,-12%,?,-2%,25µM*
Cc1ccc(S(=O)(=O)N[C@H](CN)C(=O)O)cc1,.,-1%,.,-3%[7.66 µM],6%[13.5 µM]
CC(C)=NO[C@@H](C)c1cn([C@H](CO)Cc2ccccc2)nn1,.,.,.,.,14%[13.5 µM]
CCN(CC)C(=O)Oc1ccc2ccccc2c1Br,.,.,.,0%,-3%
CC1(C)S[C@@H]2[C@H](NC(=O)[C@@H](NC(=O)N3CCNC3=O)c3ccccc3)C(=O)N2[C@H]1C(=O)O,.,-2%,?,-1%[17.1 µM],-11%[20.9 µM]

# From PubChem BioAssay
